# Assay results taken from PubChem BioAssay AID743395 (Broad Institute, 2014).
# About 480 (40%) of roughly 1,200 compounds were called active. So high a share suggests a set chosen from earlier hits. Only a sample is shown. Results with a measured potency or affinity are listed apart. A number with no mark means an inactive call. No rule for the calls is given here.
# Assay: HepG2 cell cytotoxicity, dose response, cytotoxicity control, CellTiter-Glo luminescence, cherry-pick, set 2 (AID 743395);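 also: 0% = neutral control wells and -100% = positive control wells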
# Conditions: HepG2 viability, CellTiter-Glo ATP luminescence, 72 h; series mostly up to 26 µM; activity change, negative = cytotoxicity: at the top concentration
row,SMILES,"activity change, negative = cytotoxicity"
1,CCOC(=O)c1[nH]c(C)c(/C(O)=C2\C(=O)C(=O)N(CCCN3CCOCC3)C2c2cccs2)c1C (stereo not given),10.2%
2,CC(C)CC1Nc2ncnc(N3CCN(c4ccccn4)CC3)c2N(Cc2ccc(Br)cc2)C1=O (stereo not given),-0.413%
3,COc1ccc(-n2nnnc2C(c2ccccc2)N2CCN(C/C=C/c3ccccc3)CC2)cc1 (stereo not given),-7.14%
4,O=C(NNC(=O)c1ccncc1)Nc1ccc(Cl)cc1,10.9%
5,CCN1C(=O)[C@H]2[C@@H](c3ccc(-c4ccc(Cl)c(Cl)c4)cc3)N[C@@](C)(C(=O)OC)[C@H]2C1=O,-4.63%
6,NC(=O)CC(NC(=O)Cc1ccc(Br)cc1)c1ccc(NC2CC3CCC2C3)c([N+](=O)[O-])c1 (stereo not given),-30.8%
7,CN(C)/C=C1\C=C2C(=O)c3ccccc3N2C1=O,-9.76%
8,CC(O)CNc1nc(N)[nH]c(=O)c1N=Nc1ccccc1 (stereo not given),9.61%
9,CCC(C(=O)OCC(=O)C1(O)CCC2C3CCC4=CC(=O)CCC4(C)C3C(O)CC21C)C(C)C (stereo not given),-8.94%
10,OC[C@@H]1[C@@H](c2ccccc2)C2(CN(Cc3ccccc3F)C2)N1Cc1ccccc1F,-2.23%
11,NC(=O)c1cc(Cl)ccc1OCC(=O)NC1CC1,-6.69%
12,O=C(c1ccccc1F)N1CC[C@@H]2[C@H](CO)Nc3ccc(Br)cc3[C@@H]21,-27.6%
13,COc1ccc(C#Cc2ccc3c(c2)[C@@H]2[C@@H](CCN2C(=O)c2cccc(F)c2)[C@@H](CO)N3)cc1,-3.32%
14,O=C(NCc1nnnn1-c1ccc(Cl)cc1)C(=O)c1c[nH]c2ccccc12,0.083%
15,COc1ccc(NC(=O)N[C@@H]2CC[C@@H](CCn3cc(-c4ccc(F)cc4)nn3)O[C@@H]2CO)cc1,9.05% [at 23.5 µM]
16,NNC(=O)c1[nH]c2ccc(Cl)cc2c1-c1ccccc1,-17.7%
17,CC1CN(S(=O)(=O)c2cccc(C(=O)Nc3cc(Cl)ccc3N3CCOCC3)c2)CC(C)O1 (stereo not given),-14.3%
18,O=C(NC(Cc1ccccc1)C(=O)N1CCN(S(=O)(=O)c2ccccc2F)CC1)c1ccccc1 (stereo not given),-13.5%
19,CC(C)(C)C(=O)OCc1nc(-c2ccc(O)c(O)c2)cs1,-8.53%
20,CO[C@@H](CN(C)S(=O)(=O)c1ccc(C)cc1)[C@H](C)CN([C@H](C)CO)S(=O)(=O)c1cccc(Cl)c1,7.18%
21,COc1ccc(CNC(=O)c2cc3c(c(-c4cccc(-c5ccc(C#N)cc5)c4)n2)[C@@H](CCO)N([S@](=O)C(C)(C)C)C3)cc1,-9.63% [at 23.5 µM]
22,COc1cccc(C(=O)c2c[nH]c(C(=O)NCCCN3CCOCC3)c2)c1,-0.29%
23,CC(Sc1nc2ccccc2c(=O)n1C)C(=O)Nc1ccc2c(c1)OCCO2 (stereo not given),-2.36%
24,c1ccc(CCN(Cc2ccccc2)Cc2nc(C3CC3)no2)cc1,-4.04%
25,O=C(CCN1CCCCC1)N1CCc2c([nH]c3ccccc23)C1c1cccnc1 (stereo not given),0.121%

row,SMILES,"activity change, negative = cytotoxicity"
1,COc1ccc(OC)c(N/C(N)=N/c2nc(C)cc(C)n2)c1,-5.35%
2,COc1cc(C(O)CO)ccc1OS(=O)(=O)O (stereo not given),-16.3%
3,COc1ccc2c(c1OC)OCC2C (stereo not given),-0.236%
4,Cc1cc(C)nc(N(C#N)Cc2cccc(Cl)c2)n1,-20.8%
5,CCOc1ccc(C(=O)NCC(=O)NNC(=O)c2cc(C)oc2C)cc1OCC,3.23%
6,Cc1cccc(C(=O)OCC(=O)NC(C)C2CC3CCC2C3)c1O (stereo not given),-11.9%
7,Cc1ccc(-n2cc(-c3ccccc3)c3c(N4CCOCC4)ncnc32)cc1,16.3%
8,O=C(C(Cc1ccccc1)n1cccc1)N1CCCCC1 (stereo not given),9.04%
9,CC(C)(C)C1COc2ccccc2N1C(=O)c1cccc(Cl)c1 (stereo not given),-1.18%
10,C/C=C/c1ccc2c(c1)O[C@@H](CN(C)C(=O)Nc1cccc(F)c1)[C@H](C)CN([C@H](C)CO)S2(=O)=O,5.7%
11,Cc1cc2c(s1)Nc1ccccc1N=C2N1CCN(C)CC1,-19.3%
12,CCN[C@H]1CN(CCCOC)S(=O)(=O)c2sc(S(N)(=O)=O)cc21,6.26%
13,O=C(c1ccc2ccccc2c1)N1CCN(Cc2ccccc2)CC1,-13.3%
14,Cc1cccc(N2CCN(C(=O)c3c(-c4ccccc4Cl)noc3C)CC2)c1C,-18.3%
15,NC1(C(=O)O)CC1,11.4%
16,O=c1cnc2ccccc2n1CC1CCCCC1,-4.42%
17,Cc1cc(C)c(/C=C2\C(=O)Nc3ccccc32)[nH]1,-18.6%
18,Cc1cccc(N(C)S(=O)(=O)c2ccc(-c3cc(C)no3)s2)c1,10.6%
19,CC(OC(=O)c1cccs1)C(=O)NC1CCCCC1C (stereo not given),-16.4%
20,Cc1cc(C(=O)N/N=C/c2ccc([N+](=O)[O-])cc2)c2ccccc2n1,-25.6%
21,CN(C)c1ccc2c(c1)[C@@H]1C[C@@H](CC(=O)NCc3ccc(Oc4ccccc4)cc3)O[C@H](CO)[C@@H]1O2,-15.5%
22,CCN(CC(=O)Nc1cc(Cl)ccc1-n1cncn1)Cc1nc2ccccc2c(=O)[nH]1,-9.39%
23,Cc1cc(C(=O)N2CC=C(c3ccccc3)CC2)c2ccccc2n1,-29.1%
24,CCN(C(=O)COC(=O)c1cc2c(s1)CCCC2)c1c(N)n(Cc2ccccc2)c(=O)[nH]c1=O,-4.95%
25,COc1ccccc1NS(=O)(=O)c1cc(-c2cnc(C3CC3)o2)ccc1C,-17.7%
